Only some compounds are listed: those with a hit (about 1.6% of all), similar ones and a draw of the others.
FBPA coupling cs – counter-screen for Giardia aldolase inhibitors: coupling enzyme system; coupling enzyme system counterscreen, AmpLite Red fluorescence; activity change, negative = inhibition, % at 58.2 µM, hits read low; 0.67% of 290,000 active; in the data active = activity change below about -30%
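Counterscreen lacking aldolase: glyceraldehyde-3-phosphate coupling-enzyme reagent preincubated 10 min at RT with compound (at 57.5 uM final), then substrate/coupling system with AmpLite Red added; fluorescence read at 525/598 nm after 20 min RT.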
RXFP1 antag – blocks the human relaxin receptor RXFP1; Q9HBX9; HEK293-RXFP1, relaxin-stimulated cAMP HTRF, 30 min; active compounds read low; activity change, negative = inhibition, % at 57.5 µM; 0.59% of 350,000 active;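 active = activity change of -60% or lower, but not beyond a set lower limit; inconclusive = change between -60% and -40%, or beyond the set limit; inactive = change above -40%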
Target sequence (Q9HBX9 whole entry, looked up): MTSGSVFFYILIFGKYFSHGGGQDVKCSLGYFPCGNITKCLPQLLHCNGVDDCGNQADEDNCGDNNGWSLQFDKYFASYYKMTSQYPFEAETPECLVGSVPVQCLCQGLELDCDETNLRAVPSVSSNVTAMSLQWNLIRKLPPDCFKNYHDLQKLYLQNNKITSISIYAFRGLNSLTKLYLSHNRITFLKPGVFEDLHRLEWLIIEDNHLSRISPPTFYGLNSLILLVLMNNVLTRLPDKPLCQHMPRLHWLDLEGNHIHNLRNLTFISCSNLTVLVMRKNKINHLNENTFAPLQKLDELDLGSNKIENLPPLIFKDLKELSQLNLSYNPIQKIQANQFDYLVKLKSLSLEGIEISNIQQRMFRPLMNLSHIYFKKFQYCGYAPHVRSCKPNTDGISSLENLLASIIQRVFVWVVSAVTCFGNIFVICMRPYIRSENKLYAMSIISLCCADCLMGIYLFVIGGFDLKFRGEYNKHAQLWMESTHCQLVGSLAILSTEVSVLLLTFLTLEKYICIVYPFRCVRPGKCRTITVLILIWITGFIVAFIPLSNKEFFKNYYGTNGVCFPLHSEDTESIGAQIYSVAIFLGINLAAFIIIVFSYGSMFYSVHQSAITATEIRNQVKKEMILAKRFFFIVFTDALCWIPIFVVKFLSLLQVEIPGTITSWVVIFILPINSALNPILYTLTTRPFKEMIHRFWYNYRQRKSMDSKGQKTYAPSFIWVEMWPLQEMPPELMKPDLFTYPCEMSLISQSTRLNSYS
gsp agonist – activates gsp, the McCune-Albright syndrome mutation | gsp mutant cells, cAMP HTRF, 30 min | Potency, µM (highest dose often 76.9 µM), hits mostly activators | 0.13% of 340,000 active; active = well fitted activation curve with a large enough effect; inconclusive = small, poorly fitted or top-dose-only effect, or another doubt; inactive = no such curve, though single readings can be large or run the other way; cell line not stated here;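 also: phosphodiesterase inhibitor Ro 20-1724 added with compounds to block cAMP breakdown; nearly all actives have a fitted effect of over 60% in size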
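Cells stably selected in G418 were plated at 2000/well, grown 16-24 hr, then given compounds in DMSO with the PDE inhibitor […] (300 uM solution added) for 30 min at 37C; cAMP was read by HTRF.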
gsp antagonist – antagonizes gsp, the McCune-Albright syndrome mutation | gsp-mutant cells, cAMP HTRF, 30 min | Potency, µM (series often up to 76.9 µM), actives largely listed as inhibitors | 0.4% of 340,000 active; calls by dose curve; cell line not stated here;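 also: intracellular cAMP measured with PDE inhibitor Ro 20-1724 present during compound exposure; nearly all actives have a fitted effect of over 65% in size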
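HTRF cAMP measurement after 30 min RT detection following 30 min, 37C compound treatment alongside […] (added as 300 uM solution) in G418-selected cells seeded at 2000/well and grown 16–24 h.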
Giardia killer – Giardia lamblia killing; Giardia lamblia trophozoite viability; activity change, % at 7.66 µM, hits read low; 0.15% of 340,000 active; in the data active = activity change below about -80%; inconclusive = between about -30% and that limit;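 also: parasites exposed to compound for two days anaerobically before the ATP read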
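Viability, read as ATP luminescence: trophozoites at 100 cells/well, compound added, 48 hrs anaerobic at 37 deg C, then 15-30 min room-temperature development before reading.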
RXFP1 ag – RXFP1 (human) receptor agonism; Potency, µM (titrated, usually from 57.5 µM), hits mostly activators; 0.3% of 370,000 active; HEK293T-RXFP1 cAMP TR-FRET, 30 min; response scale: percent of porcine relaxin response, buffer zero; AID 2676; Q9HBX9; active = well fitted activation curve with a large enough effect; inconclusive = small, poorly fitted or top-dose-only effect; also: nearly all actives have a fitted effect of over 60% in size
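HEK293 cells stably expressing RXFP1, treated 30 min at 37C with compounds plus PDE4 inhibitor Ro 20174; cAMP measured by HTRF TR-FRET. Normalized to buffer and 29 nM porcine relaxin; EC50 by Hill fit.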
A number is an active result; 0 = inactive; ? = inconclusive; - = not tested or not shown; [ ] = dose if it differs, or a comment.

SMILES	FBPA coupling cs	RXFP1 antag	gsp agonist	gsp antagonist	Giardia killer	RXFP1 ag
Nc1nonc1-n1nnc(C(=O)N/N=C/c2cccc(Cl)c2)c1-c1cccs1	-	0	0	39.8µM	0	0
CC1(C)Cc2c(ccc3ccccc23)/C(=C/C(=O)N2CCCCC2)N1	0	?	0	35µM	0	0
Nc1cc(N)c(OCC(F)(F)F)cc1OCC(F)(F)F	-50	0	0	0	0	0
COC(=O)c1ccc(/C=C2/SC(=S)N(CCC(=O)N3CCOCC3)C2=O)cc1	0	0	0	50.1µM	0	0
Cc1nnc(N2C(=O)C(O)=C(C(=O)c3ccco3)C2c2ccc(F)cc2)s1 (stereo not given)	0	-	?	0	0	?
O=C(CSc1ccc(-c2ccc3c(c2)OCO3)nn1)Nc1nccs1	0	0	0[15.4 µM]	0	0	?
O=c1[nH]cnc2c1c(-c1ccccc1)cn2-c1cccc(Cl)c1	0	-112	0	0	0	0
Oc1ccc(/C=N/Nc2ccc(Cl)nn2)c(O)c1O	-38	0	0	0	0	0
CCCN1CNc2c(c(=O)[nH]c(=S)n2CCc2cc(OC)cc(OC)c2)C1	-	-	-	-	0	-
O=C(Nc1ncc([N+](=O)[O-])s1)c1ccco1	-	0	0	?	-90	0
COC(=O)CN1C(=O)C2(C(C#N)=C(N)Oc3n[nH]c(-c4cccs4)c32)c2ccccc21 (stereo not given)	0	0	0	0	0	0
N/C(=N\OC(=O)COc1ccc2ccccc2c1Br)c1cccnc1	0	-	-	-	-	15.8µM
Cc1nn(C)c(C)c1CN(C)S(=O)(=O)c1ccc(F)cc1	0	0	0	0	0	0
Cc1ccc(C(=O)CSc2nc3cccnc3n2C)cc1	0	0	0	0	0	0
O=C1C(=Cc2cccn2-c2ccccc2)C(=O)c2ccccc21	0	0	0[15.4 µM]	0	0	0
O=c1cc2c(=O)oc3cc(O)c(O)oc3c2c(O)c1O	0	0	0	?	0	0
COc1ccc(N(Cc2cccs2)C(=O)COc2cccc(C)c2C)cc1	-	-71.7	-	-	-	0
O=C(NC(NNc1ccc([N+](=O)[O-])cc1)(C(F)(F)F)C(F)(F)F)c1ccccc1Cl	0	0	0	0	0	0
CC(C)(C)c1ccc(OCC(O)CN2CCOCC2)cc1 (stereo not given)	-	0	0[15.4 µM]	0	0	-
CN1CCN(c2ccnc(-c3ccoc3)n2)CC1	0	-	-	-	-	-
C=CCn1c(O)c(CN2CCN(Cc3ccccc3)CC2)c(C)c(C#N)c1=O	-42.1	0	0	0	0	0
CCc1oc(C(=O)O)cc1COC	0	0	0	0	0	0
CN(C)c1ccc(C=C2SC(=S)NC2=O)cc1	-	0	0	?	0	-
O=C(Oc1coc(CSc2nnc(NC(=O)c3cccs3)s2)cc1=O)c1ccccc1	0	0	0	0	0	0
Cc1cc(NC(=O)CSc2ccc3nnc(-c4cccs4)n3n2)no1	0	-	11.2µM	0	0	0
SMILES	FBPA coupling cs	RXFP1 antag	gsp agonist	gsp antagonist	Giardia killer	RXFP1 ag
Cc1ccc(NC(=O)Cn2c(=O)n(Cc3nc(-c4ccccc4)no3)c(=O)c3cc4c(cc32)OCO4)cc1F	-	0	-	-	-	0
Oc1c(C(Nc2cccc(C(F)(F)F)c2)c2ccncc2)ccc2cccnc12 (stereo not given)	0	-60.8	0[15.4 µM]	0	0	0
O=C(Nc1nnc(C(F)(F)F)s1)C1COc2ccccc2O1 (stereo not given)	0	0	0	35µM	0	0
COc1ccc2c(C)cc(SCC(=O)NC3CCCC3)nc2c1	-	0	11µM	0	0	-
COc1cccc(NC(=O)NNC(=O)CCc2ccc(O)c(O)c2)c1	0	0	0	0	0	0
CN(C)CCC(=O)N1C/C(=C/c2ccccc2)C(=O)/C(=C\c2ccccc2)C1	-	-114	0	0	0	-
O=C(Nc1ccc2nc(SCC(=O)N3CCOCC3)sc2c1)c1ccc(Br)cc1	-	0	-	-	-	0
O=C(CNC(=O)c1ccccc1)OCC(=O)c1cccc2ccccc12	-	-	-	-	0	-
O=C(Nc1ccc(OC(F)(F)F)cc1)Nc1cccc([N+](=O)[O-])c1	0	-74	0	?	0	0
CCOC(=O)C1=C(N)Oc2ccc3ccccc3c2C1c1cccc(O)c1 (stereo not given)	0	0	0	0	0	0
O=C(CN1CCN(Cc2ccccc2)CC1)NCc1ccc(Cl)cc1	0	0	0[15.4 µM]	0	0	0
O=[N+]([O-])c1cc(Cc2ccccc2)cc(C=Nc2ccc(N3CCOCC3)cc2)c1O	0	-75	0	0	0	0
Cc1ccc(C(=O)N(Cc2ccco2)Cc2sccc2C)cc1	-	-98.2	-	-	-	0
CN(C)CCC1(C2=CCCC2)CC/C(=C/c2ccc(Cl)cc2)C1=O (stereo not given)	-	-73	?	?	0	-
C(=N\Nc1nc(-c2ccccc2)cs1)/c1ccncc1	0	0	0[15.4 µM]	0	0	0
CC(=O)Nc1ccc(NC(=O)CSc2ccc3nnc(-c4cccnc4)n3n2)cc1	-	0	?	0	0	8.91µM
Cc1ccc(OCCN(C)C(=O)C2CCC(=O)N(CC3CCCCC3)C2)cc1 (stereo not given)	0	0	0	0	0	0
Cc1ccc(Nc2nc(Cl)nc(NC(C)(C)C)n2)cc1	0	-70.8	0	0	0	0
Cc1cccc(N(CC(=O)NCCc2ccccc2)C(=O)c2csnn2)c1	0	0	0	0	0	0
CC(=O)Oc1ccc(C2(c3ccc(OC(C)=O)cc3)Oc3ccccc3NC2=O)cc1	-	0	-	-	-	-
COc1ccc(CNC(=O)C2(c3cccs3)CCOCC2)cc1	-	-	-	-	-	0
O=C1/C(=N\S(=O)(=O)c2cccs2)C([n+]2ccc(CCCc3ccccc3)cc2)=C([O-])c2ccccc21	-35.1	0	0[15.4 µM]	0	0	0
Cc1ccc2c(C)ccc(O)c2n1	0	-70.4	0	0	0	0
Nc1nonc1-n1nnc(C(=O)N/N=C/c2ccc(F)cc2)c1-c1ccc2c(c1)OCO2	-	0	0	0	0	0
O=C(Nc1ccc2nc(SCC(=O)N3CCOCC3)sc2c1)c1ccccc1Cl	-	-63.7	-	-	-	0
SMILES	FBPA coupling cs	RXFP1 antag	gsp agonist	gsp antagonist	Giardia killer	RXFP1 ag
N#C/C(=C\c1ccc(N2CCOCC2)o1)c1nc2ccccc2[nH]1	-48.9	0	0	?	0	0
CC1=CC(C)(C)Nc2ccc(OC(=O)CN3C(=O)c4cccc5cccc(c45)C3=O)cc21	-53.9	0	0	0	0	0
Cc1ccc(CN(Cc2ccco2)C(=O)COc2ccc(C(C)C)cc2)cc1	-	0	-	-	-	0
CCOc1ccc(OCC)c(C2C(C#N)=C(N)N(c3cccnc3)C3=C2C(=O)CC(C)(C)C3)c1 (stereo not given)	-52	0	0	0	0	0
CCc1cccc(CC)c1NC(=S)/C(=C(\[O-])c1ccc(Cl)s1)[n+]1ccccc1	0	0	?	0	0	0
COC(=O)Cn1c(CN2CCN(C(=O)c3ccco3)CC2)nc2c1c(=O)n(C)c(=O)n2C	0	0	?	0	0	0
CS(=O)(=O)Nc1ccc(C2=NN(C(=O)c3ccco3)C(c3ccccc3F)C2)cc1 (stereo not given)	0	0	0	28µM	0	0
COC(=O)c1c(NC(=O)Cc2cccs2)sc2c1CCCC2	0	0	0	0	0	0
CN(C)S(=O)(=O)c1ccc(-c2csc(N/N=C/c3ccco3)n2)cc1	0	-71.6	0[15.4 µM]	31.6µM	0	0
Cc1nc(-c2ccc(NC(=O)c3ccco3)cc2)cs1	0	0	0	0	-98	0

Compound activity: PubChem BioAssay, National Center for Advancing Translational Sciences (NCATS)
